TDP1 inh – qHTS Assay for Inhibitors of Tyrosyl-DNA Phosphodiesterase (TDP1). recombinant TDP1, AlphaScreen DNA substrate cleavage. Potency, µM (titrated, usually from 130 µM), for the others: top-dose activity change, negative = inhibition, usual class: inhibitors. actives 0.28% (n = 350,000); also: nearly all actives have a fitted effect of over 40% in size
Target sequence (Q9NUW8 whole entry, looked up): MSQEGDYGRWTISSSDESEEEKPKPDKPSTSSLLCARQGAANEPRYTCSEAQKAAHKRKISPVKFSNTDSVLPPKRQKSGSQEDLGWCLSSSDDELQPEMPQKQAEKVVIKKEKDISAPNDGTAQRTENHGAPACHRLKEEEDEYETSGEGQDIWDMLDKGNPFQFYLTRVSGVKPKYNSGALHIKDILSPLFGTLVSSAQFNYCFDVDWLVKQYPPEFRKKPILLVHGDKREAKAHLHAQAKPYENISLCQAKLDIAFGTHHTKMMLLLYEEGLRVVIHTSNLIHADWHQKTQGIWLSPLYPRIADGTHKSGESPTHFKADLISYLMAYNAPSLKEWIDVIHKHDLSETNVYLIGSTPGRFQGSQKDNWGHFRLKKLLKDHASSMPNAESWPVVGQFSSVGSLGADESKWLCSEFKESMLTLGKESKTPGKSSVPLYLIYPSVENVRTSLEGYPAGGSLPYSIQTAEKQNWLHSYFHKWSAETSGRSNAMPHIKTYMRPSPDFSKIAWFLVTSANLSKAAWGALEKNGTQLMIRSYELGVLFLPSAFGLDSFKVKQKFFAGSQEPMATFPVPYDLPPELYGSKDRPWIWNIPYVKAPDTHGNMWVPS
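Compounds were preincubated with Tdp1 (1 nM final) for 15 min at room temperature before substrate (15 nM final) started a 5 min reaction; beads (10 ug/ml final) were then added for 10 min before AlphaScreen detection.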
Gal4-VP16 FLuc – VP16 counterscreen qHTS for inhibitors of ROR gamma transcriptional activity; Drosophila S2 Gal4-VP16 UAS-luciferase, luminescence, 20 h; Potency, µM (titrated, usually from 53.6 µM), without a hit: at the top dose activity, negative = inhibition, usual class: inhibitors; actives 3.5% (n = 310,000); AID 2546, 2010;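 also: Gal4-VP16 expression switched on by copper sulfate through the metallothionein promoter; nearly all actives have a fitted effect of over 50% in size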
TDP1 cell CPT – qHTS for Inhibitors of human tyrosyl-DNA phosphodiesterase 1 (TDP1): qHTS in cells in presence of CPT; Potency, µM (titrated, usually from 46.2 µM), for the others: at the highest dose activity change, negative = growth inhibition, hits mostly inhibitors; actives 12% (n = 420,000); chicken DT40 Tdp1-/-;hTDP1 cells + 20 nM CPT, ATP luminescence, 48 h; also: nearly all actives have a fitted effect of over 55% in size
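Chicken DT40 Tdp1-/- cells stably complemented with human TDP1 were seeded at 400 cells/well in medium containing 20 nM camptothecin, exposed to pin-transferred compounds, and grown at 37 °C for at least 48 hr. Viability was read as ATP luminescence.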
RORgamma inh – qHTS for inhibitors of ROR gamma transcriptional activity; Nuclear receptor ROR-gamma (Mus musculus), P51450; Drosophila S2 Gal4-RORgamma UAS-luciferase reporter, 20 h; Potency, µM (top dose mostly 53.6 µM), for the others: top-dose activity change, negative = inhibition, actives largely listed as inhibitors; actives 5.4% (n = 310,000); AID 2551, 2010; also: nearly all actives have a fitted effect of over 60% in size
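Luminescence from a UAS-regulated Photinus luciferase reporter in stably transfected Drosophila Schneider cells is measured; decreased signal marks ROR gamma inhibition. Fusion expression is induced by 700 uM copper sulfate for 20 hr.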
TDP1 cell noCPT – qHTS for Inhibitors of human tyrosyl-DNA phosphodiesterase 1 (TDP1): qHTS in cells in absence of CPT; DT40 Tdp1-/- hTDP1 cells, no CPT, ATP luminescence, 48 h; Potency, µM (top dose mostly 46.2 µM), inactives show at the top dose activity change, negative = growth inhibition, actives largely listed as inhibitors; actives 15% (n = 420,000); also: nearly all actives have a fitted effect of over 55% in size
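Seeded 400 DT40-hTDP1 cells/well (vehicle DMSO, no 20 nM CPT); pinned compounds; ≥48 hr at 37 °C; CellTiter-Glo luminescence as viability measure.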
* marks the source's active call; other numbers are inactive results; ? = inconclusive; . = no result given; [ ] = another dose, or the depositor's remark. Sampled rows, rich in hits. Any-hit rate of the full collection: about 19%. Calls follow the shape of the dose curve; as a rule, active = well fitted curve in the direction sought with a large enough effect; inconclusive = small, poorly fitted or top-dose-only effect, or another doubt; inactive = no such curve, though single readings can be large; an effect the other way counts as inactive or inconclusive. % is scaled to controls: 0 for no effect and ±100 for the full control effect; potency is read from the fitted curve at half-maximal effect.

SMILES | TDP1 inh | Gal4-VP16 FLuc | TDP1 cell CPT | RORgamma inh | TDP1 cell noCPT
COc1ccc(NC(=O)COC(=O)Cc2c[nH]c3ccccc23)cc1OC | 0% | -3% | -1% | 3% | 0%
CC(=O)c1ccc(NC(=O)CSc2ccc3nc(-c4ccccc4)cn3n2)cc1 | 0% | . | ? | . | 26µM*
Cc1ccc(NC(=O)CSc2ccc(-c3ccccn3)nn2)cc1F | 2% | 5% | 16µM* | -33% | 12µM*
C[C@H](CO)N1C[C@H](C)[C@@H](CN(C)C(=O)Nc2ccccc2)Oc2c(NC(=O)Nc3ccc(C(F)(F)F)cc3)cccc2C1=O | 0% | . | 13µM* | . | ?
CCCN1CNc2c(c(=O)[nH]c(=S)n2CCc2cc(Cl)cc(Cl)c2)C1 | 2%[96 µM] | . | 5.6µM* | . | 4µM*
COc1ccc(-c2cc(C(F)(F)F)nc(N3CCN(C)CC3)n2)cc1OC | 4% | -14% | ? | 0% | 21µM*
COc1ccc(-c2nc(CN(Cc3cnn(C)c3)C(C)C)c(C)o2)c(OC)c1 | 0% | 3% | -2% | -20% | 14%
O=C(COc1ccc2oc(-c3ccco3)cc(=O)c2c1)N1CCCCC1 | 56µM* | 1% | ? | 17% | -18%
COc1ccc(NC(=O)Cn2cc(S(=O)(=O)Cc3ccc(F)cc3)c3ccccc32)cc1OC | -5% | . | ? | . | ?
O=[N+]([O-])c1ccc(O)c(-c2nn[nH]n2)c1 | 9% | -24% | 18µM* | 10µM* | ?
CC(C)C(NC(=O)c1ccc(C(C)(C)C)cc1)C(=O)NCc1ccccn1 (stereo unspecified) | 0% | . | 9.2µM* | . | ?
Cc1nn(-c2ccccc2)c(C)c1C(=O)Nc1nnc(-c2ccco2)o1 | 5% | -17%[0.365 µM] | ? | 0.35µM* | ?
COc1cc(Nc2ncc3c(n2)CCN(Cc2ccc(OC(C)C)c(OC)c2)C3)cc(OC)c1 | 11% | . | 16µM* | . | 13µM*
COc1cc(/C=N/NC(=O)c2ccc(N)cc2)ccc1OC(=O)c1cccc(C)c1 | 5% | -9% | 0% | 11% | ?
Cc1ccc(C(OCC(O)CN2CCCCC2)c2ccccc2)cc1 (stereo unspecified) | 5% | 2% | 1% | -17% | 23µM*
Cc1ccc2ccc(C#N)cc2c1O | . | . | -27% | . | -30%
CCC(=O)N1CCc2cc(S(=O)(=O)NCc3ccc(C)cc3)ccc21 | 2% | . | 23µM* | . | 18µM*
CC(=O)N1c2ccc(S(=O)(=O)N3CCC(C(=O)Nc4ccc(C)cn4)CC3)cc2CC1C (stereo unspecified) | 4% | 18% | ? | 25% | ?
O=C(Nc1cccnc1)c1cc(-c2ccc(Cl)cc2)on1 | -1% | 2% | 3% | 4% | -2%
CC(C)(CNC(=O)c1cnn(-c2ncc3c(n2)-c2ccccc2CC3)c1C1CC1)N1CCOCC1 | . | . | -10%[9.04 µM] | . | 1%
Cc1ccc(NC(=O)CCC(=O)N/N=C/c2cccnc2)cc1 | . | -3% | -16% | 0% | ?
CCN(CC)S(=O)(=O)c1ccc(-c2csc(C)n2)s1 | 6% | -12% | -10% | 12% | -20%
COc1ccc(S(=O)(=O)Cc2ccc(C(=O)O)o2)cc1 | . | -11% | 10% | 8% | 20%
Cc1ccc(S(=O)(=O)C(C)C(=O)c2ccc3c(c2)OCCO3)cc1 (stereo unspecified) | 2% | -3% | -25% | -21% | -24%
O=C(c1cc(COc2ccc(F)c(F)c2)on1)N1CCSCC1 | 0% | 21% | -7% | 29% | -6%
SMILES | TDP1 inh | Gal4-VP16 FLuc | TDP1 cell CPT | RORgamma inh | TDP1 cell noCPT
O=C(CSc1nncn1-c1ccccc1)Nc1cc(Cl)cc(Cl)c1 | -2% | -9% | 0% | 0% | -13%
COc1ccc(N2C(=O)CCC(C(=O)O)C2c2ccc(F)cc2)cc1 (stereo unspecified) | . | -3% | -1% | -1% | 6%
CCCCOc1ccc(N2C(N)=NC(N)=NC23CCCCC3)cc1 | . | -1% | 9.2µM* | 16% | 6.5µM*
Cc1ccc(-c2[nH]nc3c2C(c2ccsc2)C(C#N)=C(N)O3)cc1 (stereo unspecified) | 10% | -11% | -6% | -15% | -28%
CC(=O)NCc1ccc(S(=O)(=O)N2CCCN(C)CC2)cc1 | . | 0% | ? | 4% | 23µM*
Cc1ccc(C(=O)Nc2cccc(OCc3cc(=O)n4c5c(sc4n3)CCCC5)c2)cc1 | 4% | . | -16% | . | -15%
Cc1ccc(C)c(NC(=O)CSc2nc3c([nH]c4ccccc43)c(=O)n2-c2ccc(F)cc2)c1 | 5% | . | 15µM* | . | 13µM*
COc1ccccc1OCCCC(=O)NC(C)c1ccccc1 (stereo unspecified) | 7% | -8% | -14% | 13% | -21%
O=C(NCCc1nc2ccccc2n1Cc1ccc(Cl)cc1)c1ccccc1 | 0% | . | ? | . | ?
c1cc2c(cc1-c1csc(NNC3=NCCCCC3)n1)OCCO2 | 10% | ? | 3.3µM* | ? | 4.6µM*
C[C@H](CO)N1C[C@H](C)[C@@H](CN(C)S(=O)(=O)c2ccccc2)Oc2c(NC(=O)C3CCCCC3)cccc2C1=O | 2% | . | ? | . | 23µM*
Cc1nn(-c2ccc3nncn3n2)c(C)c1CCC(=O)Nc1ccc(OC(F)(F)F)cc1 | 5% | . | ? | . | ?
CCOC(=O)C1=C(CS(=O)(=O)c2ccc(OC)c(Cl)c2)NC(=O)NC1c1cccc(OC)c1 (stereo unspecified) | 6% | . | ? | . | ?
C/C(=N\NC(=O)c1ccc(-c2ccccc2)cc1)c1cccc(N)c1 | 1% | -16% | 13% | 13µM* | -9%
Cc1nc(-n2nc(C)c(CCC(C)C)c2C)sc1C(=O)Nc1cccc(Cl)c1 | 2% | . | ? | . | ?
Cc1cc[n+](-c2nc3ccccc3nc2[N-]S(=O)(=O)c2cccs2)cc1C | 4% | -12% | -21% | 14% | -1%
O=C(c1ccc(Cl)nc1)c1cccs1 | . | -9% | 2% | 9% | -9%
COc1ccc(N2CCN(C(=O)CCc3nnc4ccc(N5CCC(C)CC5)nn34)CC2)cc1 | 4% | 3% | 18µM* | -3% | 18µM*
O=C(CN1CCCC1c1cccs1)Nc1cc(S(=O)(=O)N2CCCCC2)ccc1Cl (stereo unspecified) | . | . | 16µM* | . | ?

From PubChem BioAssay
